# According to PubChem BioAssay (NCI):
# Compounds without any hit were thinned out: in the full panel of roughly 83,000, 20% have a hit.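 For each line, cells grew in 96-well plates with the test compound present at a single concentration for 48 hours.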 A number with no mark means an inactive call. Calls of active or inactive are those of the source. How the source made its calls: active means growth percent below 10; inactive means the rest.
# Assays:
# Assay in all cases: NCI-60 one-dose screen, 48 h (100 = growth as untreated, 0 = no growth, -100 = all killed)
# Conditions in all cases: 10 µM unless noted
# [1] = system: SK-MEL-2 melanoma
# [2] = system: EKVX NSCLC
# [3] = system: SN12C renal
# [4] = system: UO-31 renal
# [5] = system: TK-10 renal
# [6] = system: ACHN renal
# [7] = system: CAKI-1 renal
# [8] = system: A498 renal
# [9] = system: CCRF-CEM leukemia
# [10] = system: MOLT-4 leukemia
# [11] = system: SR leukemia
# [12] = system: RPMI-8226 leukemia
# [13] = system: OVCAR-8 ovarian
# [14] = system: OVCAR-5 ovarian
# [15] = system: OVCAR-4 ovarian
# [16] = system: SK-OV-3 ovarian
# [17] = system: IGROV1 ovarian
# [18] = system: OVCAR-3 ovarian
# [19] = system: HS 578T breast
# [20] = system: NCI/ADR-RES ovarian
SMILES,growth [1],growth [2],growth [3],growth [4],growth [5],growth [6],growth [7],growth [8],growth [9],growth [10],growth [11],growth [12],growth [13],growth [14],growth [15],growth [16],growth [17],growth [18],growth [19],growth [20]
COC(=O)c1c(C)nc(C)c2c1C(=O)C(Br)=C(NCCN1CCOCC1)C2=O,99.4%,100%,89.5%,86.5%,108%,97.9%,91.4%,92.4%,97.3%,99.3%,107%,93.7%,81.9%,118%,73.8%,138%,96.2%,13.2%,110%,103%
CCOC(=O)C1=C(c2ccccc2)N=C2N(c3ccccc3)N=C(C(C)=O)N2C1c1ccc(Br)cc1 (stereo not given),90.3%,93.9%,90%,72.7%,109%,93.3%,87.1%,42.9%,87.7%,93.6%,81.8%,77.8%,93.9%,104%,104%,112%,88%,102%,83.2%,103%
CCC(C)C(N)C(=O)NC(CC(C)C)C(=O)N1CCCC1C(=O)NC(Cc1c[nH]c2ccccc12)C(=O)NC(CCCCN)C(=O)NC(Cc1c[nH]c2ccccc12)C(=O)N1CCCC1C(=O)NC(Cc1c[nH]c2ccccc12)C(=O)NC(Cc1c[nH]c2ccccc12)C(=O)N1CCCC1C(=O)NC(Cc1c[nH]c2ccccc12)C(=O)NC(CCCNC(=N)N)C(=O)NC(CCCNC(=N)N)C(N)=O (stereo not given),108%,104%,101%,68.1%,124%,98%,90.4%,130%,-58.7% (active),-28.2% (active),10.9%,75%,75.5%,98.8%,119%,109%,58.4%,101%,105%,92.1%
CC/C(=C(/c1ccc(Cl)cc1)c1ccc(OCCN2CCCC2)cc1)c1ccccc1,88%,59.3%,69.3%,66.2%,93.5%,87.9%,61.6%,79.7%,36.9%,42.8%,-10.5% (active),7.58% (active),69.7%,82.4%,72.2%,104%,76.6%,70.2%,71.3%,80.1%
CCOC(=O)/C(=C\c1ccccc1Cl)P(=O)(OCC)OCC,68.1%,73.1%,68%,53.9%,75.5%,52.8%,75%,103%,19.5%,25.1%,-0.778% (active),7.93% (active),59.1%,82.4%,75.1%,95.7%,65.7%,56.1%,80.3%,44%
CC/C(=C(/c1ccc(Cl)cc1)c1ccc(OCCN(CC)CC)cc1)c1ccc(OC)cc1,89.5%,62.2%,67.5%,67.5%,64.9%,79.4%,77%,104%,24.3%,19.7%,-26% (active),-21.4% (active),60.4%,61.5%,70%,89.8%,60.4%,65.8%,81.5%,69.7%
COC(=O)[C@H](C)NC(=O)c1ccc(NC(=O)c2[nH]c(C)c(Cl)c2Cl)c(OCCN)c1,121%,103%,97.5%,98.2%,112%,99%,96%,88.9%,97.8%,91.2%,67.2%,96.9%,96.2%,106%,113%,106%,104%,108%,101%,107%
O=C(Nc1ncc(Cc2ccc(Cl)cc2)s1)c1ccc2c(c1)OCCO2,41%,35.7%,30.8%,50.2%,49.5%,29.8%,28.7%,-2.66% (active),15.4%,6.99% (active),4.7% (active),20%,21.7%,37.1%,50%,33.4%,22.3%,2.45% (active),23.6%,10.9%
Cc1c2ccncc2c(C)c2c1c1ccccc1n2CCCCCC(=O)O,92.4%,90.3%,94.2%,56.7%,128%,82.9%,91.1%,52.8%,94.1%,74.8%,65.1%,86.3%,79.5%,109%,94.3%,95.6%,76.9%,93.1%,88.5%,80.1%
Cn1ccnc1C(=O)/C=C/c1ccc(C(=O)Nc2c(F)c(F)c(F)c(F)c2F)cc1,96.2%,25%,6.49% (active),-81.7% (active),20.4%,-43% (active),8.22% (active),76.7%,2.63% (active),2.64% (active),-17.4% (active),-9.03% (active),20.6%,13.1%,22.4%,62.1%,0.574% (active),-4% (active),48.5%,7.31% (active)
COC(=O)c1nc(-c2ccc(C)cc2)oc1N1CCOCC1,106%,92.8%,93.1%,83.7%,81.6%,102%,90.3%,77.4%,85%,80.8%,80.3%,88%,107%,88.1%,109%,94.9%,89.5%,107%,108%,96.7%
CS(=O)(=O)Nc1cc(-c2ccc3ncnc(Nc4cccc(Cl)c4)c3c2)cnc1Cl,-40.6% (active),-23.9% (active),16.2%,-2.12% (active),-20.4% (active),11.8%,2.5% (active),-58.1% (active),14.7%,-16% (active),0.413% (active),-44.8% (active),16.4%,7.66% (active),13.7%,-28.4% (active),-25.7% (active),-10.7% (active),-13.6% (active),19.2%
N#Cc1nn(-c2ccccn2)c(N)c1C#N,93.7%,94%,105%,91.1%,98.7%,99.6%,92.7%,106%,105%,92.9%,86.2%,110%,106%,97.5%,105%,91.5%,108%,114%,105%,104%
CCN(CC)CCCC(Nc1c2ccc(Cl)cc2nc2ccc(OC)cc12)c1ccncc1 (stereo not given),108%,87%,63.5%,54.3%,81.8%,57%,90.2%,81.8%,59.8%,18.3%,-6.47% (active),74.3%,58.4%,96.6%,68.5%,97.6%,75.7%,95.6%,97.5%,81.4%
CC1=C(C(=O)OCc2ccccc2)C(c2ccc3c(c2)OCO3)n2c(nc3ccccc32)N1 (stereo not given),47.8%,64.4%,47.6%,51.1%,65.6%,38.4%,34.3%,-10.2% (active),24.9%,37.1%,9.81% (active),39.8%,46.7%,64.4%,73.8%,41.7%,41.4%,12.1%,0.752% (active),23.2%
COC(=O)CNC(=O)c1ccc(NC(=O)c2[nH]c(C)c(Cl)c2Cl)c(O[C@H]2CCNC2)c1,108%,102%,97.5%,84.8%,104%,106%,94.9%,89.9%,91.9%,93.5%,83.7%,96.7%,101%,112%,110%,96.6%,111%,114%,92.8%,112%
Cc1c(C)c2c(c(C)c1OC(=O)CCC(=O)[O-])CCC(C)(CCCCCCCCCCC[P+](c1ccccc1)(c1ccccc1)c1ccccc1)O2 (stereo not given),-64.4% (active),-25.1% (active),-65.7% (active),-3.37% (active),-14.2% (active),-5.75% (active),-28.3% (active),-73.9% (active),0.344% (active),-25.5% (active),-25.5% (active),-47.7% (active),3.73% (active),13.5%,-1.74% (active),-27% (active),-13.1% (active),-76.4% (active),-15% (active),74.3%
CCCCCCCCOC(=O)c1c(C)[nH]c(/C=C2\N=C(c3ccc[nH]3)C=C2OC)c1C,-70.3% (active),27.8%,11.7%,-52.1% (active),9.67% (active),-18.9% (active),-13.2% (active),-7.97% (active),17.7%,4.33% (active),14.1%,-21% (active),4.86% (active),15.2%,4.99% (active),20.8%,10.1%,-38.6% (active),-27.8% (active),15.9%
COc1cccc(-c2cc(-c3ccc(Nc4nc(Nc5ccc(Cl)cc5)nc(Nc5ccc(Cl)cc5)n4)cc3)nc(N)c2C#N)c1,37.7%,34.3%,79%,-66.8% (active),-53.4% (active),33.1%,37.3%,80.5%,5.11% (active),7.5% (active),-6.27% (active),-55.8% (active),48.9%,82.2%,23.6%,122%,10.1%,-52.7% (active),14.1%,73.3%
COC(=O)c1nc(-c2ccccc2)oc1S(=O)(=O)N1CCN(c2ccc(OC)cc2)CC1,106%,88.2%,85.4%,66.1%,68.1%,66.4%,79.3%,121%,-11.9% (active),25.1%,-1.38% (active),37.3%,83.8%,88.7%,88.7%,104%,71.7%,45.4%,89.2%,104%
COc1ccc(NC(=O)c2sc3nc(C)c(C(=O)c4ccccc4)cc3c2N)cc1,88.8%,94.7%,99.5%,90%,86.6%,95.1%,92.9%,-9.31% (active),95%,88.5%,81.2%,101%,101%,82.8%,91.1%,92.6%,101%,103%,83.5%,108%
COc1cc(C2CC(c3cccc(Nc4ccncc4)c3)=Nc3c(N)ncnc3N2)cc(OC)c1OC (stereo not given),92.6%,87.2%,93.9%,98.5%,110%,95.1%,85%,87.4%,73.2%,85.6%,30.1%,71.8%,93.6%,111%,84.1%,88.3%,95.8%,88.9%,95%,96.7%
O=C(OCc1ccc2c(Br)cc(Br)c(O)c2n1)N1CCN(C(=O)c2cc3ccccc3[nH]2)CC1,44.8%,29.9%,31.3%,12.8%,47.5%,14.4%,23%,20.3%,21.2%,35.5%,31.3%,34.3%,25.5%,54.3%,26%,40.1%,31.5%,31.3%,48.2%,7.07% (active)
COc1cc2cc(Oc3ccc(NC(=O)Nc4ccc(Cl)c(Cl)c4)cc3)c(C)nc2cc1OCCN1CCCCC1,124%,99.8%,101%,88.2%,133%,106%,78%,86.8%,9.57% (active),64.6%,-3.12% (active),79.1%,32.1%,137%,-16.5% (active),119%,93.4%,105%,108%,99.5%
CCCCCCCCCCCCCCCCCCOc1ccccc1CC(=O)OCC[N+]1(C)CCCCC1,80.3%,63.1%,24.2%,73.8%,66.2%,94.7%,65.5%,83.3%,6.32% (active),6.43% (active),10%,-10.2% (active),21.9%,54.8%,32%,96.6%,-32.1% (active),61.7%,62.3%,92.3%
COc1ccc2c(c1)c(-c1nc(-c3cn(C)c4ccncc34)cs1)cn2C,112%,-36.7% (active),94.2%,71.2%,79.7%,95%,75.6%,90.9%,-27.9% (active),-31.1% (active),-26.1% (active),-48% (active),-3.91% (active),-16.7% (active),-3.39% (active),119%,-2.51% (active),-77.6% (active),104%,10.2%
C=C(C)[C@@H]1CC[C@]2(COC(=O)c3cccnc3)CC[C@]3(C)[C@H](CC[C@@H]4[C@@]5(C)CCCN(C(=O)c6cccnc6)C(C)(C)[C@@H]5CC[C@]43C)[C@@H]12,65.3%,49.6%,38.1%,35.9%,51.8%,29.5%,32.6%,46.7%,24.9%,23.6%,11.3%,14%,26.9%,53.9%,37.6%,53.1%,42.8%,32.9%,59%,42.7%
CCN1CCN(CCOc2ccc(CNc3ccc4nc(CCC5CCCCC5)[nH]c4c3)cc2)CC1,-3.49% (active),71.3%,67.8%,-24.9% (active),81.2%,40.9%,0.23% (active),43.9%,8.27% (active),20%,31.5%,-5.5% (active),38.2%,58.7%,48.2%,87.1%,40.9%,27.8%,65%,73.5%
C=C1C(=O)O[C@H]2[C@H]1CC/C(CNC(=O)/C=C/c1cc(OC)c(OC)c(OC)c1)=C\CC[C@@]1(C)O[C@@H]21,3.52% (active),25.3%,28.1%,-38.2% (active),-86.5% (active),-79.6% (active),33.9%,-9.24% (active),-10.6% (active),-26.6% (active),-13.8% (active),-5.59% (active),5.04% (active),15.9%,14.7%,64.6%,17.8%,-57.5% (active),24.2%,76.7%
